Screening results deposited in PubChem by The Scripps Research Institute Molecular Screening Center.
The list is not random: actives were taken first. Their share in the collection is about 4.8%.
DAX1 inh-1: blocks DAX1 repression of SF-1 activated StAR promoter. HEK293T StAR-luciferase reporter, SF-1/DAX-1 repression relief. inhibition, % at 6.8 µM. 1.1% of 370,000 active. AID 652010;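 active means inhibition above the mean over all tested compounds plus 3 SD, cut at about 3.6% in these data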;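 further: 0% = DAX-1 cells with DMSO and 100% = cells lacking DAX-1 with DMSO; higher inhibition means more luminescence from relief of DAX-1 repression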
ssDAF12 agonist: activates DAF-12 receptor from parasite S. stercoralis. 1% of 370,000 active. HEK293 ssDAF-12/GRIP1 lit1-tk-luc reporter, luminescence; % of 3 µM dafachronic acid response. activation, % at 6.8 µM;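 active means activation above the mean over all tested compounds plus 3 SD, cut at about 0.9% in these data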;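 further: 0% = DMSO-only wells and 100% = 3 µM delta7-dafachronic acid wells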
hgDAF-12 ag: agonists of H. glycines DAF-12 nuclear receptor; HEK293 GAL4-hgDAF12 UAS-luciferase reporter, agonist luminescence; normalized to butyrate control; activation, % at 6.8 µM; 1.8% of 370,000 active;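 active means activation above a cutoff set at the mean of all screened compounds plus 3 SD, cut at about 10% in these data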;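 further: 0% = DMSO wells and 100% = sodium butyrate wells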
hcDAF-12 act: activates DAF-12 receptor from parasite H. contortus | HEK293 hcDAF-12 lit1-tk-luc reporter, luminescence; 0% DMSO, 100% Δ7-dafachronic acid | activation, % at 6.8 µM | 1.4% of 370,000 active;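 active means activation above the mean of all tested compounds plus 3 SD, cut at about 5.5% in these data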;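 further: 100% = response to 3 µM Δ7-dafachronic acid high control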
SMARCA2 activ: increases SMARCA2 function in MMTV reporter cells. activation, % at 9.1 µM. AID 652017. 1% of 370,000 active. MG213 cells, MMTV-luciferase reporter, dexamethasone, overnight; in the data active means activation above about 7.8%;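 further: 0% = vehicle wells and 100% = reference activator wells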
DAX1 inh-2: inhibitors of human orphan nuclear receptor DAX1 (NR0B1). HEK293 Gal4-DAX1 luciferase reporter, luminescence. 0.99% of 340,000 active. P51843. AID 504766. inhibition, % at 6.75 µM;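 active means inhibition above the mean over all tested compounds plus 3 SD, cut at about 4.2% in these data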;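 further: 0% = DAX1-transfected cells with DMSO and 100% = empty-vector control cells with DMSO; inhibition shows as a rise in luminescence from relieved DAX1 repression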
Target sequence (P51843 207-470 limits assumed): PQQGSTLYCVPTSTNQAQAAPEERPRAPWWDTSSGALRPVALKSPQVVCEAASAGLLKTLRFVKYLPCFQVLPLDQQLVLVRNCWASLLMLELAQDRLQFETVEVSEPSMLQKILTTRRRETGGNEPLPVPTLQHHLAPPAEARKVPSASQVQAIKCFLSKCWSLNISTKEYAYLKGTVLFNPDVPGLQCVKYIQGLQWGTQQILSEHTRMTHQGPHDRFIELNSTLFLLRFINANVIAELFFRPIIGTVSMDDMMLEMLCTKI
SMARCA2 conf: confirmation of SMARCA2 (BRM) function activators | shares compounds with SMARCA2 activ | MG213 cells, MMTV-luciferase with dexamethasone, luminescence, overnight; MG213 cells expressing E1A, Rb sequestered; DMSO wells 0%, reference activator 100% | activation, % at 9.1 µM | 30% of 3,500 active;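 active means activation above its plate's cutoff, the mean activation of tested wells plus 3 SD, cut at about 7.9% in these data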
VP16 Luc act: counter-screen for SMARCA2 activators: GAL4-VP16 luciferase reporter activation; shares compounds with SMARCA2 activ; HEK293 GAL4-VP16 pG5luc reporter, luciferase luminescence; scaled: DMSO wells 0%, SAHA wells 100%; activation, % at 9.1 µM; 41% of 3,500 active; AID 686939;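 active means activation above the solvent-only control well mean plus 3 SD, averaged across control plates, cut at about 5.2% in these data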
Numbers without * were called inactive.

`c1ccc(-n2cnc3cc(NCc4cccs4)ccc32)cc1` gave DAX1 inh-1 0, ssDAF12 agonist -2, hgDAF-12 ag -2, hcDAF-12 act -1, SMARCA2 activ -3 and DAX1 inh-2 2.
CC(=O)CC1OC(=O)C(Br)=C1NCc1ccccc1 (configuration not stated) was read as DAX1 inh-1 0, ssDAF12 agonist -1, hgDAF-12 ag 1, hcDAF-12 act 0, SMARCA2 activ 13*, DAX1 inh-2 -1, SMARCA2 conf -4 and VP16 Luc act 3.
Screening CCOC(=O)c1sc(NC(=O)c2cncc(Br)c2)nc1C returned DAX1 inh-1 0, ssDAF12 agonist -1, hgDAF-12 ag 2, hcDAF-12 act -1, SMARCA2 activ 10*, SMARCA2 conf 4 and VP16 Luc act 9.3*.
C=CCN1[C@H](C)COc2cccc(N3CCCC3)c2S1(=O)=O was read as DAX1 inh-1 -1, ssDAF12 agonist -1, hgDAF-12 ag -1, hcDAF-12 act 1 and SMARCA2 activ 1.
For O=C(NC1=NCCS1)c1ccc(C(F)(F)F)cc1 the results were DAX1 inh-1 1, ssDAF12 agonist -1, hgDAF-12 ag 6, hcDAF-12 act 1, SMARCA2 activ 2 and DAX1 inh-2 1.
Screening C=CCN1[C@H](CC(C)C)COc2cccc(N3CCSCC3)c2S1(=O)=O returned DAX1 inh-1 -1, ssDAF12 agonist -2, hgDAF-12 ag 4, hcDAF-12 act -2 and SMARCA2 activ -3.
`COc1cccc(C(=O)Nc2cc(=O)n(C)c(=O)n2C)c1OC` gave DAX1 inh-1 1, ssDAF12 agonist -1, hgDAF-12 ag -2, hcDAF-12 act -1, SMARCA2 activ 8.3*, DAX1 inh-2 0, SMARCA2 conf -3 and VP16 Luc act 3.
`O=C(CCCc1ccccc1)Nc1cccc(C(=O)O)c1` gave DAX1 inh-1 4.5*, ssDAF12 agonist 0, hgDAF-12 ag 12*, hcDAF-12 act 4, SMARCA2 activ 8.2*, DAX1 inh-2 -2, SMARCA2 conf 9.1* and VP16 Luc act 14*.
Screening CC1(C)CC(=O)C(C=Nc2ccccc2)=C(O)C1 returned DAX1 inh-1 0, ssDAF12 agonist -1, hgDAF-12 ag -1, hcDAF-12 act 0, SMARCA2 activ 3 and DAX1 inh-2 1.
Screening Cn1cnc([N+](=O)[O-])c1Cl returned DAX1 inh-1 -1, ssDAF12 agonist 0, hgDAF-12 ag 0, hcDAF-12 act -1 and SMARCA2 activ -5.
For COc1ccc(OCc2cc(C(=O)NC(C)c3csc(C)n3)no2)c(Cl)c1 (configuration not stated) the results were DAX1 inh-1 1, ssDAF12 agonist 0, hgDAF-12 ag 9, hcDAF-12 act 1, SMARCA2 activ 9.8*, DAX1 inh-2 0, SMARCA2 conf 4 and VP16 Luc act 6.0*.
`Cc1ccccc1NC(=O)COC(=O)c1ccc(S(C)(=O)=O)c([N+](=O)[O-])c1` gave DAX1 inh-1 0, ssDAF12 agonist -2, hgDAF-12 ag -2, hcDAF-12 act -2, SMARCA2 activ 16*, DAX1 inh-2 -1, SMARCA2 conf 3 and VP16 Luc act 3.
`Cc1ccc(NC(=O)c2cc([N+](=O)[O-])ccc2N2CCOCC2)cc1C` gave DAX1 inh-1 1, ssDAF12 agonist -1, hgDAF-12 ag 0, hcDAF-12 act 0, SMARCA2 activ 8.1*, DAX1 inh-2 0, SMARCA2 conf -5 and VP16 Luc act 1.
For O=C(N=C1N(Cc2ccccc2)C[C@]2(C=C3CCCCC3n3c(=O)n(-c4ccccc4)c(=O)n32)N1C(=O)OCc1ccccc1)c1ccccc1 (some centres not stated) the results were DAX1 inh-1 1, ssDAF12 agonist -1, hgDAF-12 ag 0, hcDAF-12 act -2 and SMARCA2 activ -3.
CCN(CC)C(=O)CC[C@H]1CC[C@]2(CCCN(C(=O)c3ccco3)C2)O1 was read as DAX1 inh-1 1, ssDAF12 agonist -1, hgDAF-12 ag 1, hcDAF-12 act -2 and SMARCA2 activ -3.
Cc1ccc(C(=O)Nc2ccc3nc(C)sc3c2)s1 was read as DAX1 inh-1 3, ssDAF12 agonist 0, hgDAF-12 ag 10, hcDAF-12 act 3, SMARCA2 activ 6 and DAX1 inh-2 2.
Screening COC(=O)c1ccc(Cn2ccc3ccc(-c4ccc5ccn(C(=O)c6ccccc6C)c5c4)cc32)cc1 returned DAX1 inh-1 0, ssDAF12 agonist -1, hgDAF-12 ag 3, hcDAF-12 act -1 and SMARCA2 activ -1.
Screening N#C/C(=N\Nc1ccc(Br)cc1)C(=N)N1CCOCC1 returned DAX1 inh-1 1, ssDAF12 agonist 0, hgDAF-12 ag 7, hcDAF-12 act 2, SMARCA2 activ 4 and DAX1 inh-2 3.
CCc1ccc(Nc2nnc(SCC(=O)Nc3sccc3C(N)=O)s2)cc1 was read as DAX1 inh-1 0, ssDAF12 agonist -1, hgDAF-12 ag 8, hcDAF-12 act 2, SMARCA2 activ 1 and DAX1 inh-2 -1.
O=C(Cn1sc2ccccc2c1=O)Nc1ccccc1 was read as DAX1 inh-1 1, ssDAF12 agonist -1, hgDAF-12 ag 3, hcDAF-12 act 1, SMARCA2 activ 12*, DAX1 inh-2 0, SMARCA2 conf 6 and VP16 Luc act 0.
COCC(C)NC(=O)c1noc2c1CCc1cc(OC)ccc1-2 (configuration not stated) was read as DAX1 inh-1 1, ssDAF12 agonist -2, hgDAF-12 ag 6, hcDAF-12 act 1, SMARCA2 activ 9.7*, DAX1 inh-2 2, SMARCA2 conf 3 and VP16 Luc act 11*.
Screening O=C(NCCNc1ccccc1[N+](=O)[O-])c1cc(F)c(F)cc1Cl returned DAX1 inh-1 1, ssDAF12 agonist 0, hgDAF-12 ag 5, hcDAF-12 act 2, SMARCA2 activ 14*, DAX1 inh-2 2, SMARCA2 conf 5 and VP16 Luc act 5.3*.
